This note sets out measurements from ChEMBL document CHEMBL1157539, “Thousands of chemical starting points for antimalarial lead identification” (Nature, 2010).

Format in all cases: functional
Experiment [1] deals with Plasmodium falciparum. As to the kind of experiment: GSK_TCMDC: Inhibition of Plasmodium falciparum 3D7 in whole red blood cells, using parasite LDH activity as an index of growth. Test compounds present at 2uM.
Experiment [2] concerns Plasmodium falciparum. Kind of experiment: GSK_TCMDC: Inhibition of Plasmodium falciparum Dd2 in whole red blood cells, using parasite LDH activity as an index of growth. Test compounds present at 2uM.
In a further experiment the test system is HepG2. Kind of experiment: GSK_TCMDC: Percent inhibition of human HepG2 cell line. Test compounds present at 10uM.

For orientation: Inhibition means the percentage by which the read-out fell short of the control. Higher therefore signals strong suppression. For the molecule `O=C(NCCNc1ccnc(NCc2ccc(F)cc2)n1)c1cc2ccccc2s1`, the Inhibition in the experiment on Plasmodium falciparum [1] was 99%; in the experiment with Plasmodium falciparum [2], 17%; in the experiment on HepG2 it was 6%.

Turning to `N#CCSc1nnc(-c2ccccc2)c2ccccc12`, the values for the Inhibition in the experiment with Plasmodium falciparum [1], in the experiment with Plasmodium falciparum [2] and in the experiment with HepG2 were 84%, 73% and 5%, respectively.

For `CN(C)c1ccc2nc(N)nc(N)c2c1Cl.Cl`, the Inhibition is 98% in the experiment on Plasmodium falciparum [1], 0% with Plasmodium falciparum [2] and 68% with HepG2.

Take `O=C(O)C(F)(F)F.OCC1CCN(Cc2cccc(-c3ccc(-c4nc5cc(C(F)(F)F)ccc5[nH]4)cc3)c2)CC1`: the Inhibition in the experiment with Plasmodium falciparum [1] was determined as 100%; with Plasmodium falciparum [2] it was 95%; in the experiment with HepG2, 25%.

As to `CCCCNc1ccc(C(=O)NC2CCN(C[C@H](O)c3ccnc4ccc(OC)cc34)CC2)cc1`, the Inhibition amounted to 90% with Plasmodium falciparum [1], 64% with Plasmodium falciparum [2] and 12% in the experiment with HepG2.

In the case of `c1ccc2cc3c(Nc4ccc(N5CCCCC5)cc4)ccnc3cc2c1`, the results for the Inhibition with Plasmodium falciparum [1], with Plasmodium falciparum [2] and in the experiment on HepG2 were 100%, 36% and 21%, respectively.

For the molecule `CN(C)CCOc1ccc(-c2cc(-c3ccncc3)c(-c3ccc(Cl)c(O)c3)o2)cc1.Cl`, the Inhibition with Plasmodium falciparum [1] is 99%; in the experiment with Plasmodium falciparum [2], 93%; with HepG2, 0%.

For the molecule `C=CCN1C(=O)C(C(C)=O)=C(O)C1c1ccccc1` (stereo unspecified), the Inhibition in the experiment on Plasmodium falciparum [1] is 93%; in the experiment on Plasmodium falciparum [2] it was 97%; with HepG2, 41%.

Take `CCCC1N=C(N)N=C(N)N1c1cccc(C(F)(F)F)c1.Cl` (stereo unspecified): the Inhibition is given as 95% with Plasmodium falciparum [1], 7% in the experiment with Plasmodium falciparum [2] and 22% in the experiment on HepG2.

As for `Cc1c(CNCCCNc2nc3ccccc3[nH]2)[nH]c2cc(Cl)cc(Cl)c12`, the Inhibition was determined as 100% with Plasmodium falciparum [1], 0% in the experiment on Plasmodium falciparum [2] and 59% with HepG2.

Consider `CCCCN(C)CC#Cc1ccc2[nH]c(C)c(Cl)c(=O)c2c1`, for which the Inhibition is 98% in the experiment on Plasmodium falciparum [1], 97% in the experiment on Plasmodium falciparum [2] and 0% in the experiment on HepG2.

`Nc1ncc(-c2cn[nH]c2)cc1-c1nc2cc(Cl)cnc2[nH]1`: the Inhibition in the experiment with Plasmodium falciparum [1] came to 100%; in the experiment with Plasmodium falciparum [2], 70%; in the experiment on HepG2, 40%.
